According to ChEMBL document CHEMBL1961873, “Compounds: GSK PKIS; Assays: Nanosyn kinase panel” (2012):

How the values were obtained:
[1] = target: T1, Mitogen-activated protein kinase 12 (Homo sapiens) (UniProt P53778); conditions: at 1 µM;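 also: values are averaged p38gamma kinase inhibition readings, compounds tested at 1 µM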
T1 sequence (whole entry): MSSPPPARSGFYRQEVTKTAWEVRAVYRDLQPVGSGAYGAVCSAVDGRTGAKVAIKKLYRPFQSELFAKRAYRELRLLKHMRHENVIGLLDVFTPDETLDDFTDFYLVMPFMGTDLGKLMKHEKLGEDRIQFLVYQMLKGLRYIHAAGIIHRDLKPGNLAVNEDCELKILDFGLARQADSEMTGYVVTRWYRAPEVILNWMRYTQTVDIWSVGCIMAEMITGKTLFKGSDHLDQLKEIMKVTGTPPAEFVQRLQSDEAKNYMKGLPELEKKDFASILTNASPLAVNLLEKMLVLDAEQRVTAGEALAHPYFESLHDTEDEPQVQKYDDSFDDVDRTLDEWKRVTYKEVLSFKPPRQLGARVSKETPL

[2] = target: SRSF protein kinase 1 (Homo sapiens) (UniProt Q96SB4); conditions: at 0.1 µM
[3] = target: SRSF protein kinase 1 (Homo sapiens) (UniProt Q96SB4); conditions: at 1 µM
[4] = target: Phosphatidylinositol 4,5-bisphosphate 3-kinase catalytic subunit alpha isoform (Homo sapiens) (UniProt P42336); conditions: at 0.1 µM
[5] = target: Phosphatidylinositol 4,5-bisphosphate 3-kinase catalytic subunit alpha isoform (Homo sapiens) (UniProt P42336); conditions: at 1 µM
[6] = target: T2, Phosphatidylinositol 4,5-bisphosphate 3-kinase catalytic subunit delta isoform (Homo sapiens) (UniProt O00329); conditions: at 0.1 µM
T2 sequence (whole entry): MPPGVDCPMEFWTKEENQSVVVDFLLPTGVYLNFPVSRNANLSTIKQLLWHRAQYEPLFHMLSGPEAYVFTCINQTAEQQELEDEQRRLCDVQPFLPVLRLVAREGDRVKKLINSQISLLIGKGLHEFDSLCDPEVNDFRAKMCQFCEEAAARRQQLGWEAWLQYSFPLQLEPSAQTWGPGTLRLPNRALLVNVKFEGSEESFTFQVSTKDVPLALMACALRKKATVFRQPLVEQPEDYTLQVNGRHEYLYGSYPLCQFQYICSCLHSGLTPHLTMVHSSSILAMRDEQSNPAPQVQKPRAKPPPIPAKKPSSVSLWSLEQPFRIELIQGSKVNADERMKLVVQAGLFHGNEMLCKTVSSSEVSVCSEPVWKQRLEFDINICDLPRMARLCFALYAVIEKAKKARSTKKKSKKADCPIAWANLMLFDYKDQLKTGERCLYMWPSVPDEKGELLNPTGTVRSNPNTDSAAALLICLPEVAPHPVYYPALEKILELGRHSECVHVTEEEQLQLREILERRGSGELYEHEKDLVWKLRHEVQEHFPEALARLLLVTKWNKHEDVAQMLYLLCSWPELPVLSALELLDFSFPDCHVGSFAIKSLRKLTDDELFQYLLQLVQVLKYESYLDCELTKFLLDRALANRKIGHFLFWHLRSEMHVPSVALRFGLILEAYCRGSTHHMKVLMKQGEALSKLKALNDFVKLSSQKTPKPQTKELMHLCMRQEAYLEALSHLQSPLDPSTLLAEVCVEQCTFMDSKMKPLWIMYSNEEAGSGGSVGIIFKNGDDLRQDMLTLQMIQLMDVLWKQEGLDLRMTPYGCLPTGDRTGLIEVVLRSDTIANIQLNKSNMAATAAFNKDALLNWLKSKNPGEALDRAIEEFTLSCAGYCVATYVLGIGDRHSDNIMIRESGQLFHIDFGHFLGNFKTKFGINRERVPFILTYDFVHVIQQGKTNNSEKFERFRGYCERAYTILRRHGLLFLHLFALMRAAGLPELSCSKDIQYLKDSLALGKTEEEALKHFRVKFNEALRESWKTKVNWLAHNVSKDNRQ

[7] = target: T2, Phosphatidylinositol 4,5-bisphosphate 3-kinase catalytic subunit delta isoform (Homo sapiens); conditions: at 1 µM
[8] = target: Phosphatidylinositol 4-kinase beta (Homo sapiens) (UniProt Q9UBF8); conditions: at 0.1 µM
[9] = target: Phosphatidylinositol 4-kinase beta (Homo sapiens) (UniProt Q9UBF8); conditions: at 1 µM
[10] = target: Sphingosine kinase 1 (Homo sapiens) (UniProt Q9NYA1); conditions: at 0.1 µM
[11] = target: Sphingosine kinase 1 (Homo sapiens) (UniProt Q9NYA1); conditions: at 1 µM
[12] = target: T3, Sphingosine kinase 2 (Homo sapiens) (UniProt Q9NRA0); conditions: at 0.1 µM
T3 sequence (whole entry): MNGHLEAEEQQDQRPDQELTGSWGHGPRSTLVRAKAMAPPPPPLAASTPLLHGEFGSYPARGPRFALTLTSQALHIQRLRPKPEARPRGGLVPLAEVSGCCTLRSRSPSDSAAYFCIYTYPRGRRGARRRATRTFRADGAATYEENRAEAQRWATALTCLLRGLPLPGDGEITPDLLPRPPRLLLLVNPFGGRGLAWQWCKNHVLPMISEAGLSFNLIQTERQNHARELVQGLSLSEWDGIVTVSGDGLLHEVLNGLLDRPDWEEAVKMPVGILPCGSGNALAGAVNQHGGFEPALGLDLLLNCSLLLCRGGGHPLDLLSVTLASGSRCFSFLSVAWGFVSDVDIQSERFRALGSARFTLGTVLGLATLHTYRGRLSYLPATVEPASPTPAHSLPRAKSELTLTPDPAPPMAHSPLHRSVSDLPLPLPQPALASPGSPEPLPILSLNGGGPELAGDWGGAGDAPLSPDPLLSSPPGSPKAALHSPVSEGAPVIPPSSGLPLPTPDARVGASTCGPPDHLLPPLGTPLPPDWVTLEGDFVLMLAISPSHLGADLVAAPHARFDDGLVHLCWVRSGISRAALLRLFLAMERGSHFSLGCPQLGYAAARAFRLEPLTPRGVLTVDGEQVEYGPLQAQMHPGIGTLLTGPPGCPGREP

[13] = target: T3, Sphingosine kinase 2 (Homo sapiens); conditions: at 1 µM
[14] = target: Casein kinase II subunit alpha (Homo sapiens) (UniProt P68400); conditions: at 0.1 µM
[15] = target: Casein kinase II subunit alpha (Homo sapiens) (UniProt P68400); conditions: at 1 µM
[16] = target: T4, Inhibitor of nuclear factor kappa-B kinase subunit alpha (Homo sapiens) (UniProt O15111); conditions: at 0.1 µM
T4 sequence (whole entry): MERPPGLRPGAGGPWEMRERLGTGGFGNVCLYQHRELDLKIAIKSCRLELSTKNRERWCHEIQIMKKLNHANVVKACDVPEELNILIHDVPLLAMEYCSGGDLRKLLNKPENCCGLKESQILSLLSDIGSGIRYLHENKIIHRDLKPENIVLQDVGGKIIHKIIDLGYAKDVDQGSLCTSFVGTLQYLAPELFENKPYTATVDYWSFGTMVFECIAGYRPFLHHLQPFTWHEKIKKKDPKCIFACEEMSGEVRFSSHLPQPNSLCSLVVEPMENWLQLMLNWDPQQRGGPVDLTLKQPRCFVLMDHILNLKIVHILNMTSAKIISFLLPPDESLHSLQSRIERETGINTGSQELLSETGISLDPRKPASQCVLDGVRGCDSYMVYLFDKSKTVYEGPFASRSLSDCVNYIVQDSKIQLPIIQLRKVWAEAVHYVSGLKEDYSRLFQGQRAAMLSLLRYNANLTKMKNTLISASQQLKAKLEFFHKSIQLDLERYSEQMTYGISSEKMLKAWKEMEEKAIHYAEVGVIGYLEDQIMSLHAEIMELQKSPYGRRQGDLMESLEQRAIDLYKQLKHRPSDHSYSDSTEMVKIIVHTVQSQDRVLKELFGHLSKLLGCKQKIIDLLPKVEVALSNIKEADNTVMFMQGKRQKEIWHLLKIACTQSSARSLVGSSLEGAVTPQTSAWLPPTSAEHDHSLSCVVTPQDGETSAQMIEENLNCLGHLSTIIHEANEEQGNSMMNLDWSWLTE

[17] = target: T4, Inhibitor of nuclear factor kappa-B kinase subunit alpha (Homo sapiens); conditions: at 1 µM
[18] = target: T5, Inhibitor of nuclear factor kappa-B kinase subunit beta (Homo sapiens) (UniProt O14920); conditions: at 0.1 µM
T5 sequence (whole entry): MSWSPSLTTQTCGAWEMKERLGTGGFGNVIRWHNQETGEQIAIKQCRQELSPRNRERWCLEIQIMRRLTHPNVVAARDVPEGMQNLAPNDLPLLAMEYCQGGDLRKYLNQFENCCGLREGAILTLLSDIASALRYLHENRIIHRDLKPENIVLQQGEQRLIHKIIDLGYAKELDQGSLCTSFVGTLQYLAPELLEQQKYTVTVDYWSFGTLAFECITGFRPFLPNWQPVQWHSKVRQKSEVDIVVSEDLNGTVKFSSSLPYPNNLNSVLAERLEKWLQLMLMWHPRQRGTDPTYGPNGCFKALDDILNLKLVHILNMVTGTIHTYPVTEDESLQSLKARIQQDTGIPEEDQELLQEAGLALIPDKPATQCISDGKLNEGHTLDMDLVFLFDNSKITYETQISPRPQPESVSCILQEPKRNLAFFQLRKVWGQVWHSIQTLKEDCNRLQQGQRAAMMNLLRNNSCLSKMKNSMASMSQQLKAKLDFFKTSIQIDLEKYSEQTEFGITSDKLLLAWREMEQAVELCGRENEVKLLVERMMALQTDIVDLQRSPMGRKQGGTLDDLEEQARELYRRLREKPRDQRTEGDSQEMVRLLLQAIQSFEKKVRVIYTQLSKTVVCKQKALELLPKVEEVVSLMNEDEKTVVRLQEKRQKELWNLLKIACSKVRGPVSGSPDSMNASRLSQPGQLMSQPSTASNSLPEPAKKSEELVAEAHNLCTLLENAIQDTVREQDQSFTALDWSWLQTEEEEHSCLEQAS

[19] = target: T5, Inhibitor of nuclear factor kappa-B kinase subunit beta (Homo sapiens); conditions: at 1 µM
[20] = target: T6, Inhibitor of nuclear factor kappa-B kinase subunit epsilon (Homo sapiens) (UniProt Q14164); conditions: at 0.1 µM;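 also: mean inhibition of IKKε reported, from the GSK PKIS dataset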
T6 sequence (whole entry): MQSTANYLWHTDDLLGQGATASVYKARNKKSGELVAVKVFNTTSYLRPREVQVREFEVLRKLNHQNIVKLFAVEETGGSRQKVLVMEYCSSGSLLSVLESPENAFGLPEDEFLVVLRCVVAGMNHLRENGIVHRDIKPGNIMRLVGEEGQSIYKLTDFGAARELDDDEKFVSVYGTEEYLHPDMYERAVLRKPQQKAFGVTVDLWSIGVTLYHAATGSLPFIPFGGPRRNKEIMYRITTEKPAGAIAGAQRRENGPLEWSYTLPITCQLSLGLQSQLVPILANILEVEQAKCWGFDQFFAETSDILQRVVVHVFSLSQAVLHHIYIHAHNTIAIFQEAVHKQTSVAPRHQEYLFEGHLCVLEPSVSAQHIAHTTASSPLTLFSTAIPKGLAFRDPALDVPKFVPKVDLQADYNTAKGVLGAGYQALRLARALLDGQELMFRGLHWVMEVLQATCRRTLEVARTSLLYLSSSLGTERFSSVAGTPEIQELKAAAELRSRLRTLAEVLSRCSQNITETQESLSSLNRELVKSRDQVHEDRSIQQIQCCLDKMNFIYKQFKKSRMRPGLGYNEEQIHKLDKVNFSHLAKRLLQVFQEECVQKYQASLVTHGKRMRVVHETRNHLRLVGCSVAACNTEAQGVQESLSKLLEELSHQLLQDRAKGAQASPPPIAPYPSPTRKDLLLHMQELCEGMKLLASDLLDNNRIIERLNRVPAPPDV

Casein kinase II subunit alpha (Homo sapiens), sequence (P68400 whole entry, looked up): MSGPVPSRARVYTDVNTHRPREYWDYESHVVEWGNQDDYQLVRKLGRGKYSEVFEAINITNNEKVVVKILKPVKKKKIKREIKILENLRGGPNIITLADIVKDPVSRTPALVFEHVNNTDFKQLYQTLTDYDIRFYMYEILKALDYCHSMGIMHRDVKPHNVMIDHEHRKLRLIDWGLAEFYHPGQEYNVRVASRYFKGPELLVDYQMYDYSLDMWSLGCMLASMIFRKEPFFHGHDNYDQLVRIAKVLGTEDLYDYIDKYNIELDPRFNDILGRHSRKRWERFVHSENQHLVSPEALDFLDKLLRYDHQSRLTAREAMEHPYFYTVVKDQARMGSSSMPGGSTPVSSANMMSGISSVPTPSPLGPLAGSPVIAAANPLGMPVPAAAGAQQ
SRSF protein kinase 1 (Homo sapiens), sequence (Q96SB4 whole entry, canonical isoform): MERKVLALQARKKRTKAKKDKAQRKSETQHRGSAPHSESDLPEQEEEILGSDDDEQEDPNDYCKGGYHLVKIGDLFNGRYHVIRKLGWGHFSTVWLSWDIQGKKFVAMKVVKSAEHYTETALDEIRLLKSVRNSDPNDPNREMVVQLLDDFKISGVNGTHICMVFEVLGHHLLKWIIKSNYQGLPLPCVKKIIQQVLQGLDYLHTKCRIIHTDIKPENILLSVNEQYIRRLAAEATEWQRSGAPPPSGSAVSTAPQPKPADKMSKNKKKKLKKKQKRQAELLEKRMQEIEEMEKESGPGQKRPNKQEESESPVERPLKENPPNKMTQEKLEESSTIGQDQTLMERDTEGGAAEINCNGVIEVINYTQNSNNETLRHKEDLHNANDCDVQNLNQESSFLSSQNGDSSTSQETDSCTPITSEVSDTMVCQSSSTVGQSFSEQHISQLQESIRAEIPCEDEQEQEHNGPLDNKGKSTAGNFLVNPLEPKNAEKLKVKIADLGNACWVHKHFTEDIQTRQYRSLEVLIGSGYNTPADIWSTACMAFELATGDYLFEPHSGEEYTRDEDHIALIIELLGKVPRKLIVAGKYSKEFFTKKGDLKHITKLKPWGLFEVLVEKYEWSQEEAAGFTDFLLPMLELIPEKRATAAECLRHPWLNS
Sphingosine kinase 1 (Homo sapiens), sequence (Q9NYA1 whole entry): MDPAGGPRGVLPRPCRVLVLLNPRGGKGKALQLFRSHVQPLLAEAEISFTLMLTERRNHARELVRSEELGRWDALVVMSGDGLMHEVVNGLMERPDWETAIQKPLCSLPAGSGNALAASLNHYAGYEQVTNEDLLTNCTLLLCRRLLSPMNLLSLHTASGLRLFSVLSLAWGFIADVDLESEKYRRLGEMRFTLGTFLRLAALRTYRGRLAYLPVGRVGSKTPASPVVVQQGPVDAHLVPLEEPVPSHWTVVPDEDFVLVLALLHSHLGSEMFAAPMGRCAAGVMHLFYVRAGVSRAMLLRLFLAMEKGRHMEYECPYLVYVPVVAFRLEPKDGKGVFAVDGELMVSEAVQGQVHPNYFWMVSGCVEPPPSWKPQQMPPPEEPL
Phosphatidylinositol 4-kinase beta (Homo sapiens), sequence (Q9UBF8 2-816 limits assumed): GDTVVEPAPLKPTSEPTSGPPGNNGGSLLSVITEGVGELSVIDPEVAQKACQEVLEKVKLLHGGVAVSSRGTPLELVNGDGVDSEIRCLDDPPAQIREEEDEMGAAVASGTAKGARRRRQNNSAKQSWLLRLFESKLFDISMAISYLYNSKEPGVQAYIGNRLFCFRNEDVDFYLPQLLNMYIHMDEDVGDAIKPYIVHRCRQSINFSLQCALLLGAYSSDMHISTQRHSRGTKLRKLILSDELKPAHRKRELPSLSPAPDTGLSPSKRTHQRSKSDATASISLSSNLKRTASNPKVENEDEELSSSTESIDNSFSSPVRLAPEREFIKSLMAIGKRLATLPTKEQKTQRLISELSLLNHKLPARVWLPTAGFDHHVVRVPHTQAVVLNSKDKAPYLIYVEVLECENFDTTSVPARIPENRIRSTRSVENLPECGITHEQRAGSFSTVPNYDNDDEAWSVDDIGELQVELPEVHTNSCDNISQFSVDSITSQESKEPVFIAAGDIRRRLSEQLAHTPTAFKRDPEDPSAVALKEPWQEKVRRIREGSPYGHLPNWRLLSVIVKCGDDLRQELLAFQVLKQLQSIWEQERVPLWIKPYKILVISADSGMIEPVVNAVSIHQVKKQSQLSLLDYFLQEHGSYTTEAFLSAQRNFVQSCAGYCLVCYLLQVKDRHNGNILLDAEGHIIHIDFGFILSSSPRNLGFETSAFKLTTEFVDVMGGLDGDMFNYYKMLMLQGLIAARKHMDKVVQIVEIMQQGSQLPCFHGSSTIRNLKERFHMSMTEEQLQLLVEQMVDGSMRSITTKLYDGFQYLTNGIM
Phosphatidylinositol 4,5-bisphosphate 3-kinase catalytic subunit alpha isoform (Homo sapiens), sequence (P42336 whole entry, canonical isoform): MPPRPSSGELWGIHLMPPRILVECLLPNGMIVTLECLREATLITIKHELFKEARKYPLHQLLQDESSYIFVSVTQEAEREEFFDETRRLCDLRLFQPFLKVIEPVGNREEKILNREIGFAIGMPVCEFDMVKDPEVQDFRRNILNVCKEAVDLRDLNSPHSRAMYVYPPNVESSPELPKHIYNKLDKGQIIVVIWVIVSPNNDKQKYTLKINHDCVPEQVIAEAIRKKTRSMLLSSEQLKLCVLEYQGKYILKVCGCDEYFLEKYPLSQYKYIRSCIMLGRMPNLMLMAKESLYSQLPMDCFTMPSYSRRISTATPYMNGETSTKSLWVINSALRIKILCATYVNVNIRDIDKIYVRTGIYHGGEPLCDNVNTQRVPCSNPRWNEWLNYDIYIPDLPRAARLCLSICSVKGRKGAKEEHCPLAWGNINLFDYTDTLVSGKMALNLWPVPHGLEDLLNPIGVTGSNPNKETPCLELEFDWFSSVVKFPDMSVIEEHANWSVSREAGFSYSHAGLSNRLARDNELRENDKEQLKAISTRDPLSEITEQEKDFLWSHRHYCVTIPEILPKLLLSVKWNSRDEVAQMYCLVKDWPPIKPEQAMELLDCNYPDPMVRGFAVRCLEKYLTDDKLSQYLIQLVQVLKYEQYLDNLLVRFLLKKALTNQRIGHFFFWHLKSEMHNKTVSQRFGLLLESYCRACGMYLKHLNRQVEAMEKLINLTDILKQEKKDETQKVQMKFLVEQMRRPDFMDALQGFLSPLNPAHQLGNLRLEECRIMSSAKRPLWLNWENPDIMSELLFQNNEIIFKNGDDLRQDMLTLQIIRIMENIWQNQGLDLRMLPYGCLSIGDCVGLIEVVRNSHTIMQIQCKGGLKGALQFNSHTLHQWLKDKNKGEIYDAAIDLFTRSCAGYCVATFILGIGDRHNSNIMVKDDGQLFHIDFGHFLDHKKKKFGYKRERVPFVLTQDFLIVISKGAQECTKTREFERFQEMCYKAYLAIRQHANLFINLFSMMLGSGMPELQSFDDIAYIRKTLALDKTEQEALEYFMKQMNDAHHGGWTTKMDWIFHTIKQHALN

| Structure (SMILES) | inhibition [1] [%] | inhibition [2] [%] | inhibition [3] [%] | inhibition [4] [%] | inhibition [5] [%] | inhibition [6] [%] | inhibition [7] [%] | inhibition [8] [%] | inhibition [9] [%] | inhibition [10] [%] | inhibition [11] [%] | inhibition [12] [%] | inhibition [13] [%] | inhibition [14] [%] | inhibition [15] [%] | inhibition [16] [%] | inhibition [17] [%] | inhibition [18] [%] | inhibition [19] [%] | inhibition [20] [%] |
| --- | --- | --- | --- | --- | --- | --- | --- | --- | --- | --- | --- | --- | --- | --- | --- | --- | --- | --- | --- | --- |
| COC(=O)c1sc(-n2cnc3cc(OC)c(OC)cc32)cc1OCc1ccccc1C(F)(F)F | 2.9 | -3.05 | -6.39 | 4.25 | 4.16 | 2.55 | 4.61 | -0.98 | -2.56 | -3.91 | 1.91 | 0.14 | -2.19 | 0.66 | -0.18 | 3.9 | 5.32 | 5.59 | 4.11 | 3.88 |
| Nc1ncc(-c2cccc(S(N)(=O)=O)c2)c2scc(-c3ccc(F)c(Cl)c3)c12 | 3.12 | -2.06 | -3.1 | 4.44 | 8.82 | 1.02 | 3.18 | 7.12 | 1.6 | -0.6 | -4.57 | -1.05 | 0.43 | 9.52 | 3.4 | -2.46 | -3.58 | 3 | 5.65 | 7.15 |
| CCn1c(-c2nonc2N)nc2c(C#CC(C)(C)O)ncc(OC3CCNCC3)c21 | 3.11 | -3.24 | -2.54 | 2.27 | 1.82 | -0.02 | 0.63 | 4.47 | 0.66 | -1.2 | 4.1 | -2.62 | 0.82 | 5.58 | 2.13 | 3.92 | 0.96 | 4.3 | 5.45 | 79.5 |
| N#Cc1c(NC(=O)CN2CCOCC2)sc2c1CCCC2 | 3.63 | -1.48 | 3.81 | 3.43 | 3.19 | 0.47 | 0.45 | 0.92 | -0.98 | 0.08 | -2.59 | 1.39 | -0.6 | 6.02 | 10.9 | 6.78 | 6.16 | 4.25 | 5.09 | 9.02 |
| Nc1nc(-c2cccc(Cl)c2)c(-c2ccc3ncccc3n2)s1 | 3.06 | 0.23 | 2.87 | 4.68 | 8.41 | 2.57 | 6.4 | 0.45 | -3.79 | -1.31 | -3.27 | 0.78 | 0.1 | 4.99 | 15.3 | 10.6 | 13.9 | 8.18 | 7.33 | 9.04 |
| Cc1cccc(Nc2ncc(-c3ccccc3)o2)c1 | 4.77 | -2.35 | 0.2 | 0.69 | -0.17 | 0.73 | 1.52 | 1.05 | 2.54 | 1 | 3.75 | 0.62 | -1.72 | 4.16 | 3.49 | 3.87 | 7.95 | 4.82 | 5.08 | 5.18 |
